Reference: PubChem BioAssay AID1159580 (chemical genetic matrix, 2015)
About 2,000 (36%) of roughly 5,500 compounds were called active. Inconclusive results (about 18%) are left out. Some of the results follow. Values without a mark were called inactive. No stated cut-off is given here; in the data, active means normalized growth mostly below about 0.91 (no sharp cut-off); inconclusive means no clear call, values can overlap the other calls; inactive means mostly above about 0.92.

Experiment: chemical genetic growth profiling, strain panel (AID 1159580);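 further: tested at 20 µM; growth read once vehicle control cultures reached saturation at 30 °C; 1 = growth at the plate median or of vehicle wells; lower values mean less growth of the strain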
Conditions: S. cerevisiae deletion strains, growth OD
[1] = locus YAR019C, strain CDC15, hits give low values
[2] = locus YBL105C, strain PKC1, hits give low values
[3] = locus YBR135W, strain CKS1, hits give low values
[4] = locus YBR136W, strain MEC1, hits give low values
[5] = locus YBR160W, strain CDC28, hits give low values
[6] = locus YDL017W, strain CDC7, hits give low values
[7] = locus YDL028C, strain MPS1, hits give low values
[8] = locus YDL101C, strain DUN1, hits give low values
[9] = locus YDL108W, strain KIN28, hits give low values
[10] = locus YDL132W, strain cdc53, hits give low values
[11] = locus YDL214C, strain PRR2, hits give low values
[12] = locus YDR052C, strain DBF4, hits give low values
[13] = locus YDR054C, strain cdc34, hits give low values
[14] = locus YDR226W, strain ADK1, hits give low values
[15] = locus YDR477W, strain SNF1, hits give low values
[16] = locus YER123W, strain YCK3, hits give low values
[17] = locus YER133W, strain GLC7, hits give low values
[18] = locus YFL009W, strain cdc4, hits give low values
[19] = locus YFL029C, strain CAK1, hits give low values
[20] = locus YFR003C, strain YPI1, hits give low values
[21] = locus YFR019W, strain FAB1, hits give low values
[22] = locus YFR028C, strain CDC14, hits give low values
[23] = locus YGR040W, strain KSS1, hits give low values
[24] = locus YGR052W, strain FMP48, hits give low values
[25] = locus YGR092W, strain DBF2, hits give low values
[26] = locus YHR030C, strain SLT2, hits give low values
[27] = locus YHR079C, strain IRE1, hits give low values
[28] = locus YHR082C, strain KSP1, hits give low values
[29] = locus YHR205W, strain SCH9, hits give low values
[30] = locus YIL147C, strain SLN1, hits give low values
[31] = locus YJL095W, strain BCK1, hits give low values
[32] = locus YJL128C, strain PBS2, hits give low values
[33] = locus YJL157C, strain FAR1, hits give low values
[34] = locus YJR016C, strain ILV3, hits give low values
[35] = locus YJR066W, strain TOR1 (second series), hits give low values
[36] = locus YJR066W, strain TOR1, hits give low values
[37] = locus YKL048C, strain ELM1, hits give low values
[38] = locus YKL067W, strain YNK1, hits give low values
[39] = locus YKL101W, strain HSL1, hits give low values
[40] = locus YKL193C, strain SDS22, hits give low values
[41] = locus YKL203C, strain TOR2, hits give low values
[42] = locus YLR113W, strain HOG1, hits give low values
[43] = locus YLR133W, strain CKI1, hits give low values
[44] = locus YLR403W, strain SFP1, hits give low values
[45] = locus YML070W, strain DAK1, hits give low values
[46] = locus YMR001C, strain CDC5, hits give low values
[47] = locus YMR205C, strain PFK2 (second series), hits give low values
[48] = locus YMR277W, strain FCP1, hits give low values
[49] = locus YNL006W, strain LST8, hits give low values
[50] = locus YNL020C, strain ARK1, hits give low values
[51] = locus YNL161W, strain CBK1, hits give low values
[52] = locus YNL183C, strain NPR1, hits give low values
[53] = locus YNL207W, strain RIO2, hits give low values
[54] = locus YNL222W, strain SSU72, hits give low values
[55] = locus YNL307C, strain MCK1 (second series), hits give low values
[56] = locus YOL078W, strain AVO1, hits give low values
[57] = locus YOL136C, strain PFK27, hits give low values
[58] = locus YOR061W, strain CKA2, hits give low values
[59] = locus YOR119C, strain RIO1, hits give low values
[60] = locus YOR231W, strain MKK1, hits give low values
[61] = locus YOR329C, strain SCD5, hits give low values
[62] = locus YPL031C, strain PHO85, hits give low values
[63] = locus YPL153C, strain RAD53, hits give low values
[64] = locus YPL204W, strain HRR25, hits give low values
[65] = locus YPL209C, strain IPL1, hits give low values
[66] = locus YPL256C, strain CLN2, hits give low values
[67] = locus YPR025C, strain CCL1, hits give low values
[68] = locus YPR106W, strain ISR1, hits give low values
[69] = locus YPR111W, strain DBF20, hits give low values
[70] = strain NNK1, hits give low values
[71] = strain TSCII, hits give low values

CC(C)(C)c1ccc(C(=O)NNC(=S)Nc2ccc(Cl)cc2)cc1
normalized growth [1]: 0.958 | normalized growth [2]: 0.978 | normalized growth [3]: 0.972 | normalized growth [4]: 0.974 | normalized growth [5]: 0.965 | normalized growth [6]: 0.983 | normalized growth [7]: 0.936 | normalized growth [8]: 0.978 | normalized growth [9]: 0.96 | normalized growth [10]: 0.971 | normalized growth [11]: 0.932 | normalized growth [12]: 0.986 | normalized growth [13]: 0.968 | normalized growth [14]: 0.954 | normalized growth [15]: 0.931 | normalized growth [16]: 0.895 | normalized growth [17]: 0.949 | normalized growth [18]: 0.937 | normalized growth [19]: 0.96 | normalized growth [20]: 0.98 | normalized growth [21]: 0.98 | normalized growth [22]: 0.957 | normalized growth [23]: 0.939 | normalized growth [24]: 0.974 | normalized growth [25]: 0.862 | normalized growth [26]: 0.731 (active) | normalized growth [27]: 0.916 | normalized growth [28]: 0.984 | normalized growth [29]: 0.904 | normalized growth [30]: 0.973 | normalized growth [31]: 0.898 | normalized growth [32]: 0.93 | normalized growth [33]: 0.953 | normalized growth [34]: 0.986 | normalized growth [35]: 0.845 | normalized growth [36]: 0.903 | normalized growth [37]: 0.996 | normalized growth [38]: 0.909 | normalized growth [39]: 0.91 | normalized growth [40]: 0.97 | normalized growth [41]: 1.01 | normalized growth [42]: 0.878 | normalized growth [43]: 0.938 | normalized growth [44]: 0.96 | normalized growth [45]: 0.921 | normalized growth [46]: 0.953 | normalized growth [47]: 0.933 | normalized growth [48]: 0.949 | normalized growth [49]: 0.981 | normalized growth [50]: 0.933 | normalized growth [51]: 0.986 | normalized growth [52]: 0.962 | normalized growth [53]: 0.971 | normalized growth [54]: 0.976 | normalized growth [55]: 0.896 | normalized growth [56]: 0.97 | normalized growth [57]: 0.919 | normalized growth [58]: 0.969 | normalized growth [59]: 0.964 | normalized growth [60]: 0.916 | normalized growth [61]: 0.983 | normalized growth [62]: 0.927 | normalized growth [63]: 0.873 | normalized growth [64]: 0.907 | normalized growth [65]: 0.968 | normalized growth [66]: 0.839 (active) | normalized growth [67]: 0.979 | normalized growth [68]: 0.984 | normalized growth [69]: 0.927 | normalized growth [70]: 0.997 | normalized growth [71]: 0.974

S=C(Nc1ccc(Cl)cc1)Nc1ccc(Cl)cc1
normalized growth [1]: 0.912 | normalized growth [2]: 0.915 | normalized growth [3]: 0.938 | normalized growth [4]: 0.928 | normalized growth [5]: 0.926 | normalized growth [6]: 0.921 | normalized growth [7]: 0.935 | normalized growth [8]: 0.96 | normalized growth [9]: 0.933 | normalized growth [10]: 0.927 | normalized growth [11]: 0.855 | normalized growth [12]: 0.894 (active) | normalized growth [13]: 0.912 | normalized growth [14]: 0.95 | normalized growth [15]: 0.861 | normalized growth [16]: 0.791 | normalized growth [17]: 0.828 | normalized growth [18]: 0.925 | normalized growth [19]: 0.92 | normalized growth [20]: 0.922 | normalized growth [21]: 0.864 | normalized growth [22]: 0.915 | normalized growth [23]: 0.847 | normalized growth [24]: 0.811 | normalized growth [25]: 0.703 | normalized growth [26]: 0.662 (active) | normalized growth [27]: 0.807 | normalized growth [28]: 0.902 | normalized growth [29]: 0.881 | normalized growth [30]: 0.926 | normalized growth [31]: 0.814 | normalized growth [32]: 0.903 | normalized growth [33]: 0.827 | normalized growth [34]: 0.922 | normalized growth [35]: 0.83 | normalized growth [36]: 0.772 | normalized growth [37]: 0.944 | normalized growth [38]: 0.853 | normalized growth [39]: 0.888 | normalized growth [40]: 0.926 | normalized growth [41]: 0.871 | normalized growth [42]: 0.717 (active) | normalized growth [43]: 0.839 | normalized growth [44]: 0.835 | normalized growth [45]: 0.825 | normalized growth [46]: 0.922 | normalized growth [47]: 0.871 | normalized growth [48]: 0.918 | normalized growth [49]: 0.937 | normalized growth [50]: 0.837 | normalized growth [51]: 0.918 | normalized growth [52]: 0.779 | normalized growth [53]: 0.893 | normalized growth [54]: 0.936 | normalized growth [55]: 0.783 | normalized growth [56]: 0.921 | normalized growth [57]: 0.848 | normalized growth [58]: 0.808 | normalized growth [59]: 0.878 | normalized growth [60]: 0.836 | normalized growth [61]: 0.923 | normalized growth [62]: 0.82 | normalized growth [63]: 0.845 | normalized growth [64]: 0.778 | normalized growth [65]: 0.923 | normalized growth [66]: 0.819 (active) | normalized growth [67]: 0.932 | normalized growth [68]: 0.931 | normalized growth [69]: 0.931 | normalized growth [70]: 0.932 | normalized growth [71]: 0.906
